Source: PubChem BioAssay (National Center for Advancing Translational Sciences (NCATS))
D1 ag: agonists of human D1 dopamine receptor. HEK293 T-REx D1 cells, calcium flux, agonist mode. activation, % at 2 µM. 1% of 360,000 active. AID 504660
Target sequence (P21728 whole entry, looked up): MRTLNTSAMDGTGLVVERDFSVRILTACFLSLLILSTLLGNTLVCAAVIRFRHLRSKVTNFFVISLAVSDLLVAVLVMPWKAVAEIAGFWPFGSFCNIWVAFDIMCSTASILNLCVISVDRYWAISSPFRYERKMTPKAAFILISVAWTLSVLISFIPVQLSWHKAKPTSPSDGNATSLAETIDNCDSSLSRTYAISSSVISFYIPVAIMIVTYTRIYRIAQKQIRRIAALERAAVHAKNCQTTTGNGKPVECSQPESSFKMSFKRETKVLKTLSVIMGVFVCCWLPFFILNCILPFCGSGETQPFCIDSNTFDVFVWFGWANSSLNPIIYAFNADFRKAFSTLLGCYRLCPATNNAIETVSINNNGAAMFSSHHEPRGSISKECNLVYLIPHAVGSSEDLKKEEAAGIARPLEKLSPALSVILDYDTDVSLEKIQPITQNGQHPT
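Agonism was scored from calcium flux recorded over 180 s (1 read/s) after pintool compound addition, following a 10-cycle baseline. Cells were inducible force-coupled HEK293 TREx D1, plated overnight at 30 C and loaded with no-wash calcium dye.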
D1 antag: antagonists of human D1 dopamine receptor; P21728; HEK293 TREx D1 cells, calcium flux, dopamine EC80; stronger effect = lower value; activity change, negative = inhibition, % at 10 µM; 3.2% of 360,000 active; in the data active = activity change below about -30%
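Antagonism measured as reduced calcium response to an EC80 dopamine addition following 180 s compound pre-read; cells were inducible HEK293 Trex D1 plated overnight at 30 C, read kinetically at 1 cycle/sec.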
TRHR agonist: TRH receptor (human) agonism; P34981; TRHR cells, calcium flux fluo-8, FDSS agonist mode; activation, % at 2 µM; 0.18% of 360,000 active
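Fluo-8-loaded TRHR cells; 10 s baseline, compound added, kinetic Ca2+ fluorescence read 1/s, agonist mode.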
D1 potentiator: human D1 dopamine receptor positive modulation; P21728; HEK293 TREx D1 cells, calcium flux, dopamine EC20 potentiation; potentiation, % at 10 µM; 0.036% of 360,000 active; AID 504651; in the data active = potentiation above about 30%
TRHR PAM: allosteric enhancers of human TRH receptor | P34981 | TRHR cells, fluo-8 calcium fluorescence, EC20 TRH enhancement | enhancement, % at 2 µM | 0.66% of 360,000 active | AID 493056; in the data active = enhancement above about 30%
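TRHR-expressing cells loaded with fluo-8 calcium dye were read kinetically (ex 480/em 530) during compound addition, then stimulated with an EC20 of TRH (10 nM final). Enhancement of the Gq-mediated intracellular calcium response was scored.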
Numbers stand for hits. Sampled rows, rich in hits. Any-hit rate of the full collection: about 4.7%. Cut-off read from the data, not from the text of the source, unless noted: active = activation above about 30%; inactive = the rest.

Screening Cc1ccc(C(=O)CSC2=C(C#N)C(c3ccco3)C3=C(CCCC3=O)N2)cc1 (stereo not given) returned D1 ag inactive, D1 antag -37, TRHR agonist inactive, D1 potentiator inactive and TRHR PAM inactive.
O=C(NCc1ccccc1)c1ccc(CNS(=O)(=O)c2ccc(Br)cc2)cc1 was read as D1 ag inactive, D1 antag inactive, TRHR agonist inactive, D1 potentiator inactive and TRHR PAM inactive.
Screening O=C(/C=C/c1ccc2c(c1)OCO2)NCCSCc1c(Cl)cccc1Cl returned D1 ag 42.2, D1 antag -32.1, TRHR agonist inactive, D1 potentiator inactive and TRHR PAM inactive.
`Cc1cccc(N2CCN(C(=O)Nc3cn(CC(C)C)c(=O)c4ccccc34)CC2)c1C` gave D1 ag inactive, D1 antag inactive, TRHR agonist inactive, D1 potentiator inactive and TRHR PAM inactive.
`Cc1ccc(NC(=O)CN(C)C(=O)Cn2c(=O)oc3ccccc32)cc1` gave D1 ag inactive, D1 antag inactive, TRHR agonist inactive, D1 potentiator inactive and TRHR PAM 31.
`CC(C)CN(CC(C)C)S(=O)(=O)c1ccc(C(=O)Nc2sc3c(c2C(N)=O)CCN(C(C)C)C3)cc1` gave D1 ag 53.9, D1 antag inactive, TRHR agonist inactive, D1 potentiator inactive and TRHR PAM inactive.
COCCOC(=O)c1c(NC(=O)CNc2ccc(C)c(F)c2)sc(C(N)=O)c1C was read as D1 ag inactive, D1 antag inactive, TRHR agonist inactive, D1 potentiator inactive and TRHR PAM inactive.
CN(C)S(=O)(=O)N1CCC(Oc2cccc(C(=O)NCCC3=CCCCC3)c2)CC1 was read as D1 ag 30.8, D1 antag -31.1, TRHR agonist inactive, D1 potentiator inactive and TRHR PAM inactive.
Screening Cc1[nH]c(=O)nc(SCc2ccc(Cl)c(Cl)c2)c1C#N returned D1 ag inactive, D1 antag inactive, TRHR agonist inactive, D1 potentiator inactive and TRHR PAM inactive.
COc1ccc(OC)c(S(=O)(=O)N2CCN(S(=O)(=O)c3ccc4c(c3)OCCO4)CC2)c1 was read as D1 ag inactive, D1 antag inactive, TRHR agonist inactive, D1 potentiator inactive and TRHR PAM inactive.
For Cc1ccc(-n2nc3c(=O)n(CC(=O)NC(C)C)nc(C)c3c2C)cc1 the results were D1 ag inactive, D1 antag -35, TRHR agonist inactive, D1 potentiator inactive and TRHR PAM inactive.
Screening O=C(c1ccco1)N1CCN(S(=O)(=O)c2ccccc2)CC1 returned D1 ag inactive, D1 antag inactive, TRHR agonist inactive, D1 potentiator inactive and TRHR PAM inactive.
CC(OC(=O)c1cccc(S(=O)(=O)Nc2cccc(C(F)(F)F)c2)c1)C(=O)Nc1ccc2c(c1)OCCO2 (stereo not given) was read as D1 ag inactive, D1 antag -36, TRHR agonist inactive, D1 potentiator inactive and TRHR PAM inactive.
Screening Cc1ccccc1NC(=O)CN1C(=O)COc2ccc(Cl)cc21 returned D1 ag inactive, D1 antag -91.5, TRHR agonist inactive, D1 potentiator inactive and TRHR PAM inactive.
Screening Cc1cc([N+](=O)[O-])ccc1NC(=O)CSc1nccn1C returned D1 ag inactive, D1 antag inactive, TRHR agonist inactive, D1 potentiator inactive and TRHR PAM inactive.
Screening Cc1ccc(Sc2ncccc2[N+](=O)[O-])cc1 returned D1 ag inactive, D1 antag inactive, TRHR agonist inactive, D1 potentiator inactive and TRHR PAM inactive.
`COc1ccccc1CNC(=O)CCc1c(C)nn(-c2ccc(N3CCOCC3)nn2)c1C` gave D1 ag inactive, D1 antag inactive, TRHR agonist inactive, D1 potentiator inactive and TRHR PAM inactive.
Screening CC1CCN(c2ccc(-c3nc(-c4ccccc4)no3)cc2[N+](=O)[O-])CC1 returned D1 ag inactive, D1 antag inactive, TRHR agonist inactive, D1 potentiator inactive and TRHR PAM inactive.
CN(C)S(=O)(=O)c1cc(NC(=O)COC(=O)CCSc2ccc(Cl)cc2)ccc1Cl was read as D1 ag inactive, D1 antag -43, TRHR agonist inactive, D1 potentiator inactive and TRHR PAM inactive.
